± gives the standard deviation of the averaged measurements. Whole data set: some 33,000 sequences, median “E-score (rank enrichment, -0.5 to 0.5)” near -0.0028, cut for the highest 2% near 0.23. This is one part of a sample in which the highest values are shown more often than they occur.
Each sequence was assayed on 2Sb-muMax20 (muMax20 with two 1,3-bis(methyl)benzene Cys staples, A13C/A17C and Q88C/A92C, C-terminal Lys) (assay: PBM 8-mer E-score (E-score (rank enrichment, -0.5 to 0.5)); higher = stronger preferential binding).
Protocol: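 Protein binding microarray (universal PBM chip covering all 10-mers in fixed probe flanks) with chemically synthesized human Max(13-93) bHLH-LZ analogs (not full-length Max) bearing noncanonical residues (hArg, Tha, Aib, Nle at 65) and aromatic Cys staples. Read-out per 8-mer (and its reverse complement): E-score (rank-based enrichment, -0.5 to 0.5) and Z-score of median probe intensity.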

Row | Sequence | PBM 8-mer E-score
1 | AACCATAT | 0.232 ± 0.0038
2 | CCGCTGTA | -0.00727 ± 0.018
3 | CCCCACAC | 0.19 ± 0.13
4 | CATTGGAC | -0.164 ± 0.097
5 | GACTACTA | 0.123 ± 0.086
6 | ACACATAT | 0.124 ± 0.021
7 | AAAAAACC | 0.143 ± 0.026
8 | CCGAGAGG | -0.225 ± 0.049
9 | CAACCTGA | -0.0727 ± 0.068
10 | CACGTGAA | 0.369 ± 0.02
11 | CGTCGCGC | -0.0442 ± 0.0083
12 | AAAATCAG | -0.00194 ± 0.044
13 | CTCGCCAG | -0.193 ± 0.077
14 | GCTAAAGA | 0.0447 ± 0.088
15 | ACCTCCCA | -0.0967 ± 0.065
16 | CATTACCC | -0.0464 ± 0.014
17 | ATTTACGA | 0.13 ± 0.011
18 | GGATGCCA | -0.0771 ± 0.0063
19 | AAGCAATC | 0.256 ± 0.026
20 | AGGGAAAC | 0.00477 ± 0.00053
21 | AACCACGA | 0.068 ± 0.082
22 | AATTAATG | 0.239 ± 0.033

Row | Sequence | PBM 8-mer E-score
23 | GCTACCCC | -0.0378 ± 0.075
24 | CTGGACAC | -0.2589 ± 0.0024
25 | TATCATGA | 0.278 ± 0.02
26 | AATGTGGC | 0.0323 ± 0.0018
27 | GCGAAGCC | -0.143 ± 0.0091
28 | ATCCCCAG | 0.0369 ± 0.07
29 | ATCGCGAA | 0.0277 ± 0.02
30 | ATATCCTC | 0.262 ± 0.054
31 | ACATGTCG | 0.166 ± 0.058
32 | CTCGCGAC | 0.107 ± 0.013
33 | AAGCCCAA | 0.14 ± 0.085
34 | ATGATACA | 0.255 ± 0.0028
35 | ATATGGAA | 0.0497 ± 0.036
36 | ATAACACG | 0.137 ± 0.063
37 | ATCGTAAG | 0.0321 ± 0.021
38 | ATACTAAC | 0.191 ± 0.016
39 | CTACTAAG | -0.0175 ± 0.014
40 | AGTAGGGG | 0.306 ± 0.0088
41 | TAAGGCTA | 0.0712 ± 0.066
42 | GACCAGCA | 0.0345 ± 0.019
43 | CCAACGCG | -0.0237 ± 0.021
44 | CGTGGGCA | 0.00349 ± 0.003

Row | Sequence | PBM 8-mer E-score
45 | CTTCTCGC | 0.0717 ± 0.022
46 | AATATATT | 0.24 ± 0.054
47 | ATAGCAAA | 0.1715 ± 0.0012
48 | GGGTCTTA | 0.104 ± 0.061
49 | CACATTTC | 0.141 ± 0.013
50 | AGGAAACA | 0.0889 ± 0.046
51 | ACACGTGA | 0.3874 ± 0.0005
52 | GGATCTTA | -0.014 ± 0.071
53 | CGGGTTAA | -0.0694 ± 0.12
54 | ATTGTAGC | -0.106 ± 0.0083
55 | AACACTAG | 0.193 ± 0.0046
56 | CAGCCCCA | 0.166 ± 0.062
57 | GGATTGTA | 0.156 ± 0.046
58 | ATATACTC | 0.173 ± 0.053
59 | AGTTAACA | 0.138 ± 0.09
60 | GAGCCAAA | -0.057 ± 0.017
61 | CTCCCACC | 0.27 ± 0.025
62 | ATGGCGCA | 0.239 ± 0.057
63 | ACGAGACG | 0.0104 ± 0.13
64 | ACGACGAC | -0.124 ± 0.0076
65 | GTGGGATA | 0.274 ± 0.071
66 | ACCACGTG | 0.432 ± 0.025

Row | Sequence | PBM 8-mer E-score
67 | AAAAACAA | 0.158 ± 0.049
68 | CCTATGAG | -0.157 ± 0.032
69 | GTACAAAC | 0.028 ± 0.04
70 | CCACGTGG | 0.46 ± 0.0066
71 | CTCCGTCC | -0.114 ± 0.018
72 | CACATACG | 0.0173 ± 0.041
73 | ACTTACCC | 0.166 ± 0.053
74 | AGCACAGA | 0.00824 ± 0.026
75 | AGACAATG | -0.0359 ± 0.045
76 | ATGCTGAA | 0.0724 ± 0.024
77 | GATGGCAC | 0.03519 ± 8.5e-05
78 | ACGAGCAA | 0.00429 ± 0.043
79 | ACACATGT | 0.334 ± 0.0089
80 | GCAAATCA | -0.0255 ± 0.056
81 | TCCTAAGA | -0.186 ± 0.031
82 | ATTATATA | 0.185 ± 0.047
83 | AAGGTTCC | -0.178 ± 0.069
84 | GGGGATAC | 0.0267 ± 0.0099
85 | CACGTGGC | 0.317 ± 0.015
86 | CCAAGAAC | 0.098 ± 0.03
